High-throughput results (PubChem)
Hits are enriched below; roughly 2.2% of the tested compounds scored in any of these assays.
Exocytosis inh: lytic granule exocytosis inhibition; TALL-104 LAMP-1 surface exposure, flow cytometry; cells stimulated with thapsigargin and PMA; inhibition, % at 10 µM; 0.66% of 360,000 active;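 active = inhibition above about 55%, limit read from the data; inconclusive = no clear call, values can overlap the other calls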
VLA-4 inh: inhibition in a human VLA-4 binding assay; 0.2% of 330,000 active; VLA-4 expressing cells, ligand binding flow cytometry; inhibition, % (about 7 µM as worked out from the volumes in the protocol); AID 2557; in the data active = inhibition above about 50%
V-ATPase pH: yeast V-ATPase proton transport regulation by pHLuorin | S. cerevisiae, pHLuorin cytosolic pH fluorescence | 0.37% of 350,000 active | AID 504577 | response, % at 10 µM; in the data active = response mostly above about 7.3%, no sharp cut-off; inactive = mostly below about 5.4%; note: actives read high
HTR2A ag: mouse HTR2A agonism via beta-arrestin recruitment. CHO-K1 mHTR2A beta-arrestin complementation, luminescence; percent of 30 µM serotonin response. activation, % at 7.6 µM. 0.66% of 360,000 active. AID 624169;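 active = activation above a run cutoff, the mean activation of all tested compounds plus 3 SD, cut at about 14% in these data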;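 note: 0% = plate median of compound wells and 100% = 30 µM serotonin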
JMJD2C inh: blocks human GASC-1 demethylase activity; Q9H3R0; GST-JMJD2C(1-420) H3K9me3 demethylation, DELFIA europium; inhibition, % at 2.35 µM; 0.069% of 330,000 active; AID 2099;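 active = more than half of a compound's replicate wells show inhibition beyond 50%, single wells judged on their own value; inconclusive = some, but no more than half, of replicates pass 50% inhibition; inactive = no replicate passes 50% inhibition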;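 note: signal counts dimethyl H3K9 product captured on neutravidin plate; 0% = median of DMSO wells and 100% = 0.3 times that DMSO median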
Target sequence (Q9H3R0 1-420 limits assumed): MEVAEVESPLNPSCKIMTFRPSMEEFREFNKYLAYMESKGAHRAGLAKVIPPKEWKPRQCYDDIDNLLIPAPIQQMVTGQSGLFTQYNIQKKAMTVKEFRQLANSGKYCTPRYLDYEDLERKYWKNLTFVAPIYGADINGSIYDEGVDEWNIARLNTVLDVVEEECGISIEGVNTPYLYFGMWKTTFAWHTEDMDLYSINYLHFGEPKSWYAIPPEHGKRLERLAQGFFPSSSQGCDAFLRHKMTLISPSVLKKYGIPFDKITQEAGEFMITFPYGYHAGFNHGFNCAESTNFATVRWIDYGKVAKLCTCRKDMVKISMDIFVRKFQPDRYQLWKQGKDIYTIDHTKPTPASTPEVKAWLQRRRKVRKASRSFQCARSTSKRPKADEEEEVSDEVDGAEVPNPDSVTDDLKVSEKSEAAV
MEX-5 binding: C. elegans MEX-5 TCR-2 RNA binding activity. Q9XUB2. MEX-5/FITC-TCR2 RNA binding, fluorescence polarization; stronger effect = lower value. activity score (negative = inhibition of binding), % at 10 µM. 0.38% of 300,000 active;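 active = inhibition past about -25% in most replicates, and total fluorescence under double the plate's negative control median, limit read from the data; inconclusive = replicates evenly split on the limit, or fluorescence at least double controls; inactive = too little inhibition in most replicates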;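 note: 0% = DMSO and -100% = 5 µM competing unlabeled TCR2 RNA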
V-ATPase pH SP: modulates yeast V-ATPase proton transport; shares compounds with V-ATPase pH; S. cerevisiae pHLuorin cytosolic pH; response, % at 10 µM; 2% of 980 active; in the data active = response above about 24%;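 note: plate controls were vehicle wells for no effect and positive control wells for full effect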
* = called active by the depositor; u = inconclusive; x = not tested or not shown.

SMILES | Exocytosis inh | VLA-4 inh | V-ATPase pH | HTR2A ag | JMJD2C inh | MEX-5 binding | V-ATPase pH SP
CN(C)/C=N/c1sc2c(c1C#N)CCCC2 | -8 | 4 | 11* | 1 | 5 | 2 | 5
O=S(=O)(c1ccccc1)N(CC(O)Cn1c2ccccc2c2ccccc21)c1ccccc1 (centres undefined) | -1 | -13 | 7.8* | 1 | -4 | 1 | 0
Nc1ccc(C(=O)OCc2csc(-c3ccccc3)n2)cc1[N+](=O)[O-] | 2 | -1 | 10* | 2 | 4 | -5 | -7
Cc1ccc(C(=O)C(C)OC(=O)CCN=C2NS(=O)(=O)c3ccccc32)cc1 (centres undefined) | 13 | 29 | -3 | 0 | 7 | 3 | x
CCOC(=O)CSCC(=O)Nc1c(C(=O)C2CC2)oc2ccccc12 | -2 | 2 | 7.5* | 3 | -1 | 3 | 1
O=C(Nc1ccccc1-c1nc2ccccc2s1)c1cccnc1Cl | 1 | -13 | -3 | -3 | -13 | 1 | x
NC(=O)C1CCN(CC(=O)Nc2ccc3c(c2)OCCO3)CC1 | 0 | -1 | 1 | -2 | -9 | x | x
NC(=S)NN=Cc1c[nH]c2nccnc12 | -10 | x | -2 | -37 | x | x | x
O=C(Oc1ccc2ccc(=O)oc2c1)c1cccs1 | -2 | -4 | 25* | 4 | -8 | 1 | 1
COc1ccc(C(=O)NNC(=O)c2ccc(C)cc2)cc1S(=O)(=O)N1CCCC1 | -2 | 15 | -2 | -4 | 7 | 3 | x
CC1=NOC(=O)/C1=C/c1ccc2c(c1)OCO2 | -1 | 25 | 11* | -1 | 11 | u | -31
CC(=O)OC(C(=O)N1CCN(c2ccccc2F)CC1)c1ccccc1 (centres undefined) | 0 | 22 | 12* | 3 | 12 | 0 | 1
C=CC[C@@H](CC(=O)OC(C)(C)C)C(=O)OC[C@H]1CCCN1C(=O)[C@@H](CC=C)CC(=O)NCCO | -5 | -12 | 5 | 2 | -3 | x | x
O=C1N=C(N2CCOCC2)S/C1=C\c1ccc(-c2ccccc2Cl)o1 | -4 | 7 | -39 | 1 | 22 | u | x
O=C(Cn1ncc2c1-c1ccccc1OC2)Nc1ccc(S(=O)(=O)N2CCCCC2)cc1 | 3 | -2 | 12* | 3 | x | x | -2
Cc1nnc(NC(=O)c2sc3nc(-c4cccs4)cc(C(F)(F)F)c3c2N)s1 | 5 | -253 | 0 | -3 | -5 | -5 | x
COCc1ccc(C(=O)NC2CCCN(Cc3ccccc3F)C2)o1 (centres undefined) | 3 | -1 | 3 | 0 | -8 | 0 | x
CCOc1ccc(CN2CCCC(N3CCN(c4ccc(OC)cc4)CC3)C2)cc1 (centres undefined) | 18 | 9 | 2 | -6 | 12 | 1 | x
CC(=O)Nc1ccc(NC(=O)c2ccc(C)c(S(=O)(=O)Nc3cccc(C)c3)c2)cc1 | 2 | 15 | 10* | -4 | 11 | 2 | 0
CCCCCCCCNC(=O)c1cccnc1SCC(=O)Nc1ccccc1OC | 8 | 14 | 16* | -5 | 2 | 1 | -8
Cc1noc(NS(=O)(=O)c2ccc(NC(=O)/C=C/c3ccccc3)cc2)c1C | 0 | 20 | 13* | 13 | 3 | x | 4
COc1ccc(CCn2c(C(C)C)nc3oc4ccccc4c(=O)c3c2=O)cc1 | -8 | -2 | -2 | -3 | -4 | 3 | x
COC(=O)N/N=C/c1cn(Cc2ccccc2F)c2ccccc12 | 9 | 3 | 10* | -3 | -6 | 1 | 2
Cc1ccc(NC(=O)COc2cccnc2[N+](=O)[O-])cc1S(=O)(=O)N1CCCCC1 | 4 | 26 | 57* | -3 | 6 | -1 | 3
COc1nn(-c2nc(-c3ccccc3)cc(C(F)(F)F)n2)cc1[N+](=O)[O-] | -4 | 2 | 17* | 3 | 2 | 0 | 0
SMILES | Exocytosis inh | VLA-4 inh | V-ATPase pH | HTR2A ag | JMJD2C inh | MEX-5 binding | V-ATPase pH SP
Cn1nc(C(=O)N2CCN(c3ccc(Cl)cc3)CC2)c2c1-c1ccccc1S(=O)(=O)C2 | 6 | 7 | 8.6* | 6 | -13 | 0 | -6
O=C(O)CCCC(=O)N1CCCC1 | 0 | 20 | 12* | 2 | 2 | 1 | -2
O=C(Nc1cc2c(cc1Br)OCCCO2)c1cccnc1 | -10 | 10 | 9.4* | -5 | 11 | -1 | 6
COc1ccc(OCc2nn3c(-c4ccccn4)nnc3s2)cc1 | -2 | -4 | 9.5* | -3 | -1 | 0 | 2
C[N+]1(CN2C(=O)C3C4C=CC(C4)C3C2=O)CCCCC1 (centres undefined) | 6 | 16 | -1 | -2 | -4 | -2 | x
Cc1cc(=O)cc(C)n1-c1ccc(Cl)cc1 | 0 | 1 | 2 | 3 | 3 | x | 3
O=C(COC(=O)/C=C/c1ccccc1Cl)NC(=O)Cc1ccccc1 | -7 | 8 | 9.9* | 3 | -7 | -2 | 2
Cc1ccc(S(=O)(=O)N2CCC(C(=O)N/N=C/c3cccn3C)CC2)cc1 | 3 | 14 | 11* | -3 | -1 | x | 3
CCOc1ncnc2c1oc1nc(CC(C)C)c3c(c12)CC(C)(C)OC3 | 0 | 0 | 1 | 2 | -1 | 1 | x
Cc1nc(N2CCN(C(c3ccccc3)c3ccccc3)CC2)[nH]c(=O)c1C | -1 | x | 0 | 8 | 2 | -1 | x
CC(CN1CCN(C/C=C/c2ccccc2)CC1)c1ccccc1 (centres undefined) | 42 | 11 | -6 | -8 | 26 | 6 | x
O=C(Nc1ccc(CN2CCOCC2)cc1)c1ccc(-c2cccc(Cl)c2)o1 | 1 | -17 | 2 | -7 | 4 | -1 | x
O=C(CN1C(=O)NC2(CCCCC2)C1=O)NCCCSc1ccccc1 | 2 | 16 | -3 | 1 | x | x | x
COc1cc(NC(=O)c2ccc(OCc3c(C)noc3C)c(OC)c2)cc(OC)c1 | -3 | -4 | 2 | -5 | -12 | x | x
Cc1ccsc1CN1CC(=O)N(c2c(C)cccc2C)C1=S | -13 | 0 | 7.4* | -1 | 5 | 0 | 0
COc1ccc(CCNc2nc(-c3ccco3)cc(C(F)(F)F)n2)cc1OC | -1 | 3 | 11* | 0 | -3 | 3 | 2
COc1cccc(NC(=O)CSc2ccc3nnc(CCNC(=O)c4ccccc4)n3n2)c1 | -4 | -13 | -2 | 2 | 9 | -1 | x
O=C(COC(=O)c1cnc(Cl)c(Cl)c1)NCCC1=CCCCC1 | -7 | 15 | 65* | 1 | -23 | 0 | 5
N=C1c2ccccc2CN1NC(=O)COc1ccc(Cl)cc1 | -1 | 17 | 11* | 9 | 1 | -1 | 1
Cc1ccc(NC(=O)Cn2c(O)c(N=NC(N)=O)c3ccccc32)cc1 | 1 | 4 | -1 | 0 | 18 | 0 | x
